From ChEMBL document CHEMBL1157539, “Thousands of chemical starting points for antimalarial lead identification” (Nature, 2010)

Tests used:
Type in all cases: functional
Plasmodium falciparum [1] = experiment: GSK_TCMDC: Inhibition of Plasmodium falciparum 3D7 in whole red blood cells, using parasite LDH activity as an index of growth. Test compounds present at 2uM
Plasmodium falciparum [2] = experiment: GSK_TCMDC: Inhibition of Plasmodium falciparum Dd2 in whole red blood cells, using parasite LDH activity as an index of growth. Test compounds present at 2uM
HepG2 = experiment: GSK_TCMDC: Percent inhibition of human HepG2 cell line. Test compounds present at 10uM.

Compound: Cc1sc(NC(=O)c2ccc([N+](=O)[O-])cc2Cl)c(C(N)=O)c1C
- Inhibition (Plasmodium falciparum [1]): 94%
- Inhibition (Plasmodium falciparum [2]): 2%
- Inhibition (HepG2): 2%

Compound: Cc1cccc2nc(-c3cccc(-c4cccc(NC(=O)c5ccc(C(N)=O)cc5)c4)c3)[nH]c12
- Inhibition (Plasmodium falciparum [1]): 100%
- Inhibition (Plasmodium falciparum [2]): 34%
- Inhibition (HepG2): 25%

Compound: Cc1ccc(/C=C2/SC(=Nc3ccccc3)NC2=O)c(C)c1
- Inhibition (Plasmodium falciparum [1]): 93%
- Inhibition (Plasmodium falciparum [2]): 90%
- Inhibition (HepG2): 1%

Compound: COc1ccc(CC(=O)Nc2ccc(-c3cccc(-c4nc5cccc(C)c5[nH]4)c3)cc2)cc1O
- Inhibition (Plasmodium falciparum [1]): 96%
- Inhibition (Plasmodium falciparum [2]): 30%
- Inhibition (HepG2): 6%

Compound: CCCC(=O)Nc1ccc(OCCCCN(CC(C)(C)C)c2ccc(C#N)c(C(F)(F)F)c2)cc1
- Inhibition (Plasmodium falciparum [1]): 83%
- Inhibition (Plasmodium falciparum [2]): 69%
- Inhibition (HepG2): 9%

Compound: Cc1ccc(NC(=O)c2ccc(CN3CCCN(Cc4cccc(Cl)c4)CC3)cc2)cc1C.O=C(O)C(F)(F)F
- Inhibition (Plasmodium falciparum [1]): 84%
- Inhibition (Plasmodium falciparum [2]): 18%
- Inhibition (HepG2): 41%

Compound: C=Cc1c(C2CCN(CCCCNC(=O)c3ccc(-c4ccc(C#N)cc4)cc3)CC2)ccc2c1CCCC2
- Inhibition (Plasmodium falciparum [1]): 94%
- Inhibition (Plasmodium falciparum [2]): 75%
- Inhibition (HepG2): 75%

Compound: O=[N+]([O-])c1ccc(C=NNc2nc(Nc3ccccc3)nc(Nc3ccccc3)n2)o1
- Inhibition (Plasmodium falciparum [1]): 94%
- Inhibition (Plasmodium falciparum [2]): 61%
- Inhibition (HepG2): 5%

Compound: COc1cc(C=CC(=O)N2CCC3(CC2)CC(=O)c2ccccc2O3)cc(OC)c1OC
- Inhibition (Plasmodium falciparum [1]): 88%
- Inhibition (Plasmodium falciparum [2]): 66%
- Inhibition (HepG2): 7%

Compound: Cc1ccc(C)c2sc(N3CCN(C(=O)c4ccc([N+](=O)[O-])o4)CC3)nc12
- Inhibition (Plasmodium falciparum [1]): 96%
- Inhibition (Plasmodium falciparum [2]): 89%
- Inhibition (HepG2): 0%

Compound: CC(=O)Nc1cccc(C(=O)Nc2ccc(-c3cccc(-c4nc5cc(C(F)(F)F)ccc5[nH]4)c3)cc2)c1
- Inhibition (Plasmodium falciparum [1]): 100%
- Inhibition (Plasmodium falciparum [2]): 85%
- Inhibition (HepG2): 81%

Compound: N#CCOc1c(C2CCN(CCCCNC(=O)c3ccc(-c4ccc(C(F)(F)F)cc4)cc3)CC2)ccc2c1CCCC2
- Inhibition (Plasmodium falciparum [1]): 97%
- Inhibition (Plasmodium falciparum [2]): 48%
- Inhibition (HepG2): 59%

Compound: CCNc1cc(C(=O)N[C@@H](Cc2ccccc2)[C@H](O)CNC23CC4CC(CC(C4)C2)C3)cc(N2CCCCS2(=O)=O)c1.Cl
- Inhibition (Plasmodium falciparum [1]): 98%
- Inhibition (Plasmodium falciparum [2]): 99%
- Inhibition (HepG2): 3%

Compound: O=C(CNCC1CCCCC1)Nc1cc(C(F)(F)F)ccc1Cl
- Inhibition (Plasmodium falciparum [1]): 86%
- Inhibition (Plasmodium falciparum [2]): 67%
- Inhibition (HepG2): 1%

Compound: CC[C@H](C)CNC(=O)c1ccnc(-c2cccc(CN3CCC(N4CCCC4)CC3)c2)c1.O=C(O)C(F)(F)F
- Inhibition (Plasmodium falciparum [1]): 97%
- Inhibition (Plasmodium falciparum [2]): 12%
- Inhibition (HepG2): 0%

Compound: O=C(O)C(F)(F)F.c1ccc2c(c1)CN(CC1CC1)CC1(CCN(Cc3c[nH]c4cnccc34)CC1)O2
- Inhibition (Plasmodium falciparum [1]): 100%
- Inhibition (Plasmodium falciparum [2]): 14%
- Inhibition (HepG2): 30%

Compound: COc1cc(Nc2nccc(N3CCC(NC(=O)c4cccc(NC(C)=O)c4)C3)n2)cc(OC)c1OC (stereo unspecified)
- Inhibition (Plasmodium falciparum [1]): 98%
- Inhibition (Plasmodium falciparum [2]): 68%
- Inhibition (HepG2): 9%

Compound: COc1ccc2nccc([C@@H](O)CN3CCC(NC(=O)/C=C/c4ccc5ccccc5n4)CC3)c2c1
- Inhibition (Plasmodium falciparum [1]): 91%
- Inhibition (Plasmodium falciparum [2]): 9%
- Inhibition (HepG2): 12%

Compound: Cc1cccc2nc(-c3ccc(-c4ccc(CNCc5cnn(-c6ccccc6)n5)cc4)s3)[nH]c12.O=C(O)C(F)(F)F
- Inhibition (Plasmodium falciparum [1]): 97%
- Inhibition (Plasmodium falciparum [2]): 48%
- Inhibition (HepG2): 16%

Compound: Cc1cc(N[C@@H](Cc2ccccc2)C(=O)NCc2cccc(F)c2)nc(NCCc2ccccc2)n1.O=C(O)C(F)(F)F
- Inhibition (Plasmodium falciparum [1]): 100%
- Inhibition (Plasmodium falciparum [2]): 73%
- Inhibition (HepG2): 7%

Compound: CC(C)(C)c1ccc2[nH]c(-c3ccc(C(=O)NCc4cccc(C(F)(F)F)c4)cc3)nc2c1
- Inhibition (Plasmodium falciparum [1]): 98%
- Inhibition (Plasmodium falciparum [2]): 26%
- Inhibition (HepG2): 9%

Compound: Cc1cccc2nc(-c3ccc(-c4cccc(CNCC5CCCO5)c4)cc3)[nH]c12.O=C(O)C(F)(F)F (stereo unspecified)
- Inhibition (Plasmodium falciparum [1]): 100%
- Inhibition (Plasmodium falciparum [2]): 50%
- Inhibition (HepG2): 18%

Compound: CCCCCCCN1CC[C@@H](CCCc2ccnc3ccc(OCCN4CCOCC4)cc23)[C@@H](CC)C1.O=C(O)C(=O)O
- Inhibition (Plasmodium falciparum [1]): 89%
- Inhibition (Plasmodium falciparum [2]): 3%
- Inhibition (HepG2): 14%

Compound: CCOCCCNc1ncc(-c2ccsc2)c(-c2nc(C)cs2)n1
- Inhibition (Plasmodium falciparum [1]): 89%
- Inhibition (Plasmodium falciparum [2]): 83%
- Inhibition (HepG2): 0%

Compound: O=C(c1ccccc1)N1CCC(CN2CCOC(c3ccccc3)(c3ccccc3)C2)CC1
- Inhibition (Plasmodium falciparum [1]): 94%
- Inhibition (Plasmodium falciparum [2]): 95%
- Inhibition (HepG2): 14%

Compound: COc1ccc(NC(=O)NCC2CCCN(CCCCCNC(=O)/C=C/c3ccc(Cl)c(Cl)c3)C2)c(OC)c1 (stereo unspecified)
- Inhibition (Plasmodium falciparum [1]): 95%
- Inhibition (Plasmodium falciparum [2]): 0%
- Inhibition (HepG2): 8%

Compound: Cl.Fc1cc(Cl)ccc1Nc1ccnc2cc(-c3ccc(CN4CCNCC4)o3)ccc12
- Inhibition (Plasmodium falciparum [1]): 100%
- Inhibition (Plasmodium falciparum [2]): 99%
- Inhibition (HepG2): 16%
